High-throughput results (PubChem BioAssay)
A selection: hits, their analogues and other compounds. The true share with any hit is near 2.9%.
a7 integrin act – integrin-mediated muscular dystrophy alleviation activation. alpha7betagal myoblasts, beta-gal FDG fluorescence, 48 h. Potency, µM (series often up to 38.3 µM), without a hit: top-dose activation, hits mostly activators. 0.064% of 350,000 active; active = well fitted activation curve with a large enough effect; inconclusive = small, poorly fitted or top-dose-only effect; inactive = no such curve, though single readings can be large or run the other way;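 also: potency is read from the fitted curve at half-maximal effect; 100% = response of the positive control SU9516; nearly all actives have a fitted effect of over 60% in size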
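alpha7betagal+/- myoblasts (passage 13, 250/well) treated 48 h at 37C with compounds at 1:260 dilution of DMSO stock. Lysed, then beta-galactosidase activity read as FDG fluorescence (ex 480/em 540) after 30 min, with pre-read for autofluorescence.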
D3 antag – D3 dopamine receptor (human) antagonism. P35462. D3R cells, DiscoveRx beta-arrestin luminescence, antagonist mode; hits give low values. max response, negative = inhibition, %. 2.5% of 360,000 active; in the data active = max response below about -50%; inconclusive = no clear call, values can overlap the other calls; also: % is scaled to controls: 0 for no effect and ±100 for the full control effect
Target sequence (P35462 whole entry, looked up): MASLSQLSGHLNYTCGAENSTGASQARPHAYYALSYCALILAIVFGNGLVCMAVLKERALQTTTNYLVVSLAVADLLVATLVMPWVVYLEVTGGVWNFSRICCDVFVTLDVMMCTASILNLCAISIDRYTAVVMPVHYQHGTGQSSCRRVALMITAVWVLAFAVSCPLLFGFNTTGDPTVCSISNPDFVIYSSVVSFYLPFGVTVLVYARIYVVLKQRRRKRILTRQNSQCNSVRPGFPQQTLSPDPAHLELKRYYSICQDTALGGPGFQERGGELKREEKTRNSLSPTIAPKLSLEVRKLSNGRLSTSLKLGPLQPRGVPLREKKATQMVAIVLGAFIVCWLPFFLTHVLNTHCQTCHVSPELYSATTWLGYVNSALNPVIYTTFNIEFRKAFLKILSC
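Cells expressing the human receptor were seeded at 1500 cells/well, incubated overnight at 37 degrees C in 5% CO2, then exposed to library compounds with dopamine controls for 90 minutes at 37 degrees C before luminescent detection.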
D3 ag – activates the human D3 dopamine receptor; D3R DiscoveRx beta-arrestin cells, luminescence, 90 min; P35462; max activation, %; AID 652048; 0.58% of 410,000 active; in the data active = max activation above about 30%; also: 0% is about no effect
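Agonist mode: compounds and dopamine controls were applied to plated cells for 90 min at 37 degrees C after an overnight attachment at 1500 cells/well. Luminescent read-out followed 30 - 60 minutes at room temperature with DiscoveRx detection reagent.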
Active calls of the source: *; ? = inconclusive; / = no result shown.

SMILES | a7 integrin act | D3 antag | D3 ag
Cc1ccc(C(=O)/C=C/Nc2ccccc2C(N)=O)cc1 | 27.3% | -80.3* | -1.5
COc1ccc2cc3cc(C(=O)NCCCN4CCC(C)CC4)oc3nc2c1 | -47.4% | -58.4* | -14.6
CCc1nc2ccc(C(=O)Nc3cc(-c4ccccc4)ccc3OC)cn2c1N(C)CCC(C)C | / | 59.7 | 15.5
COc1ccc(C(CNC(=O)C(C)(C)Oc2ccc(Cl)cc2)N2CCOCC2)cc1 (centres undefined) | 19.3% | -74.9* | -27.8
O=C(N/N=C/c1cc(Cl)ccc1O)C(=O)Nc1ccccc1OC(F)(F)C(F)F | -11.7% | -2.1 | 9.0
COc1ccc(S(=O)(=O)N(CCN2CCOCC2)Cc2cc(OC)ccc2OC)cc1 | -20.5% | -26.6 | -0.3
Clc1cccc(CNCCCSc2ncccn2)c1Cl | -2.0% | -69.5* | -18.4
CCn1ccnc1CN(C)Cc1cn(-c2cc(C)ccc2C)nc1-c1ccccc1 | -26.1% | 0.4 | -7.2
CCCN(C(=O)c1ccco1)c1nnc(-c2ccccc2C)s1 | -38.6% | 1.7 | 1.6
Cn1c(=O)c(Nc2ccc(Cl)cc2)c2c3c(cccc31)C(=O)c1ccccc1-2 | 10.7% | ? | -15.7
CC(O)CN(C)CC/C=C1/c2ccccc2CSc2ccccc21 (centres undefined) | -23.4% | -8.0 | -9.5
Cc1cc(C)c(C(=O)CC(=O)c2ccccc2Cl)c(O)c1 | 6.1% | -63.9* | -11.7
CC(=O)Nc1ccc(C(=O)NNC(=O)c2ccc(Cl)cc2Cl)cc1 | -3.8% | 1.7 | 1.7
O=C(CCN1CCN(c2ccccc2)CC1)Nc1ccc(OCc2ccccc2)cc1 | -9.9% | -9.2 | 34.7*
O=C(Cc1ccccc1)Nc1ccccc1C(=O)NCC1CCCO1 (centres undefined) | 1.1% | -16.5 | -2.3
COc1ccccc1NC1=C(N2CCCCC2)C(=O)c2ccccc2C1=O | -17.9% | -9.7 | -1.3
CCCC(=O)NC(c1ccc(C)cc1)c1ccc2cccnc2c1O (centres undefined) | -38.2% | -25.7 | 31.4*
O=C(c1cc(-c2ccc3c(c2)OCO3)on1)N1CCN(c2ccccc2)CC1 | 5.9% | 55.6 | 53.0*
COC(C[C@H](O)[C@H](C)[C@H](O)COCc1ccccc1)OC | 23.4% | -20.7 | -7.3
COC(=O)c1c(NC(=O)c2ccco2)sc2c1C(C(=O)OC)CC2 (centres undefined) | 35.6% | -50.1* | 4.1
COc1cccc(CN2CCN(C(=O)CCc3nnc(C4CCCCC4)o3)CC2=O)c1 | -3.0% | 3.2 | 3.7
N=C(N)CCCOc1ccccc1-c1ccccc1 | 0.0% | -17.2 | -6.6
COc1ccc(CCN(Cc2cc3ccc(C)cc3n3nnnc23)C(C)=O)cc1OC | 2.8% | 2.4 | -0.1
C[N@+]12CCCC[C@@H]1CCC(=C(c1cccs1)c1cccs1)C2 | / | / | -21.6
Cc1cc(NC(=O)C2C3C(=O)N(CC4CCCO4)C(C(=O)NC(C)(C)C)C34C=CC2(C)O4)no1 (centres undefined) | 0.0% | -8.6 | -7.4
SMILES | a7 integrin act | D3 antag | D3 ag
COc1ccccc1OC(=O)Nc1ccc(Cl)cc1 | -11.7% | -2.8 | -3.5
COCCn1nnnc1C(c1cc2cccc(C)c2[nH]c1=O)N1CCN(c2ccccc2F)CC1 (centres undefined) | -36.5% | -53.5* | -2.2
Cc1nc([N+](=O)[O-])c(Br)n1CC(=O)c1ccc(Cl)cc1 | 1.1% | -29.4 | -1.7
Cc1ccc(/C=C/C(=O)c2ccc([N+](=O)[O-])o2)cc1 | 0.0% | -62.4* | -16.1
O=C(CN1C(=O)COc2ccccc21)N(CCCN1CCOCC1)CC1CC=CCC1 (centres undefined) | 5.1% | -56.5* | -58.4
CCOc1ccc(NS(=O)(=O)c2cc(C(=O)N(CC)CC(=O)NCc3cccs3)ccc2C)cc1 | 7.3% | -24.8 | -16.5
O=c1c(-c2cc(-c3ccccc3)nc3c2COc2ccc(Cl)cc2-3)coc2ccc(F)cc12 | / | / | 0.6
Cn1c(-c2sc3ccccc3c2Cl)n[nH]c1=S | 6.1% | -75.7* | -5.8
CCCCCCOc1ccc(C(CC(N)=O)C(=O)O)cc1 (centres undefined) | 3.6% | 1.0 | 2.1
CC(=O)c1ccccc1OCCOc1ccccc1C(C)=O | 15.9% | -14.8 | -2.8
CCOC(=O)Cn1c(=O)c2c(nc(Br)n2Cc2ccccc2Cl)n(C)c1=O | -51.2% | 13.2 | 2.6
Clc1nnc(N2CCCCC2)c2ccccc12 | -9.1% | 18.1 | -0.7
CCc1nc2c(OCCC3CCCCC3)cccn2c1N(C)C(=O)c1ccncc1 | / | 21.5 | 2.4
Cc1ccccc1S(=O)(=O)NCC[C@@H]1CC[C@@H](NC(=O)C2CCCC2)[C@@H](CO)O1 | / | 15.6 | 4.7
C1CCN(CCCNC2C3CC4CC(C3)CC2C4)C1 (centres undefined) | -47.2% | -53.0* | -6.4
O=C(Nc1ccccc1)C1=C[C@@H](c2csc3ccccc23)C[C@@H](OCc2ccc(CO)cc2)O1 | 0.8% | -51.0* | -32.1
CC(C)(C)c1ccc(NC(=O)N2CCCN(c3ccc([N+](=O)[O-])cn3)CC2)cc1 | -32.3% | -20.5 | -9.4
Cc1ccsc1/C=N/n1c(-c2ccccc2)n[nH]c1=S | 27.1% | -1.0 | -1.5
CCCCN(Cc1cccs1)S(=O)(=O)c1csc(C(N)=O)c1 | 41.1% | -0.3 | 1.6
O=C(CCCCC(=O)NCCc1ccccc1)NCCc1ccccc1 | -11.3% | 0.9 | 2.1
CC(=O)Nc1ccc(NC(=O)CSc2nc(N)c(NC(=O)c3ccco3)c(=O)[nH]2)cc1 | -35.8% | 16.2 | 3.2
COc1cccc(OCC(=O)NC2CCCCC2)c1 | -12.9% | ? | 3.0
COc1ccc(/C=N/Nc2nnc(C)n2N)cc1OC(C)=O | -1.0% | -56.3* | -10.4
COc1cc(C(=O)OCCCc2cc3ccccc3c(=O)o2)cc(OC)c1OC | -15.4% | 3.7 | 17.7
COc1ccc(C2C(C#N)=C(N)OC3=C2C(=O)CC(C)(C)C3)cc1OC (centres undefined) | -18.9% | 2.5 | 1.5
SMILES | a7 integrin act | D3 antag | D3 ag
CC(=O)Nc1nnc(SCc2ccc(F)cc2)s1 | -1.1% | -4.5 | -1.5
Cc1cc(C)c(C#N)c(N2CCN(Cc3ccc4c(c3)OCO4)CC2)n1 | 11.2% | -56.8* | -20.0
CC1CCCN(CCCNC(=O)c2ccc3c(c2)N(Cc2ccccc2F)C(=O)c2ccccc2S3(=O)=O)C1 (centres undefined) | -52.2% | -112.1* | -26.3
O=c1[nH]c(C2CCN(S(=O)(=O)Cc3ccccc3)CC2)nc2c1nnn2Cc1ccccc1 | 16.6% | -21.2 | -6.7
COC(=O)[C@@H](NC(=O)c1ccc(OC2CCN(Cc3ccccn3)CC2)cc1)C(C)C | 2.0% | -25.3 | -3.3
CC(=O)Nc1ccc(Nc2nc(C)nc3c2nnn3Cc2ccccc2Cl)cc1 | -22.0% | -74.3* | -20.4
Clc1cccc(OCCN2CCCC2)c1 | 10.2% | -72.8* | -10.7
Cc1ccsc1/C=N/n1c(-c2ccco2)n[nH]c1=S | 17.3% | -59.0* | -3.9
COc1cccc(C(=O)OCC(=O)NC23CC4CC(CC(C4)C2)C3)c1 | -19.6% | -0.5 | 2.8
CCCN1CCN(CCCNC(=O)CCN2C(=O)COc3ccccc32)CC1 | 28.0% | -0.3 | -9.7
